This is an account of results in PubChem BioAssay (NCATS).

Values without a mark were called inactive. Calls come from the whole dose curve; as a rule, active = well fitted curve in the direction sought with a large enough effect; inconclusive = small, poorly fitted or top-dose-only effect, or another doubt; inactive = no such curve, though single readings can be large or run the other way.

This assay has as its target alpha-glucosidase (Oryza sativa, rice) (UniProt Q653V4). Briefly: Counterscreen for Glucocerebrosidase Inhibitors: qHTS Assay for Rice alpha-Glucosidase at pH 5.0 (AID 997).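 Note: 0% = full activity with enzyme and -100% = basal without enzyme.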 As to conditions: rice alpha-glucosidase enzyme activity; series mostly up to 76.9 µM; activity change, negative = inhibition: at the top concentration. The text has this: NIH Chemical Genomics Center [NCGC]
NIH Molecular Libraries Screening Centers Network [MLSCN]
PI Name: Zheng, Wei [NIH]
Alpha-glucosidase is responsible for hydrolysis of terminal, non-reducing 1,4-linked alpha-D-glucose residues with release of alpha-D-glucose. It is a lysosomal hydrolase that is required for the degradation of a small percentage (1-3%) of cellular glycogen in human. Deficiency of this enzyme results in glycogen-storage disease type II (GSDII), also referred to as Pompe disease, an autosomal recessive disorder. Structurally normal glycogen is accumulated in lysosomes and cytoplasm in affected patients, primarily in muscle tissues. Excessive glycogen storage within lysosomes may interrupt normal functioning of other organelles and leads to cellular injury. In turn, this leads to enlargement and dysfunction of the entire organ involved (eg, cardiomyopathy and muscle weakness).
It has reported that the improper folding and trafficking of alpha-glucosidase resulted from the genetic mutations may account for a significant number of Prope patients. […] We optimized this alpha-glucosidase assay in 1536-well plate format for identifying the novel small molecule inhibitors with the structures other than the sugar analogs in order to develop the new pharmacological chaperones.
NCGC Assay Protocol Summary:
This is a fluorogenic enzyme assay with 4-methylumbelliferyl-alpha-D-pyranoside as the substrate and rice alpha-glucosidase as the enzyme preparation. Upon the hydrolysis of this fluorogenic substrate, the resulting product, 1. 4-methyllumbelliferone, can be excited at 365 nm and emits at 440 nm which can be detected by a standard fluorescence plate reader. Data were normalized to the controls for basal activity (without enzyme) and 100% activity (with enzyme). In the AC50 values were determined from concentration-response data modeled with the standard Hill equation.
Assay buffer: 50 mM citric acid, 0.005% Tween-20, pH 5.0. (pH 5.0 is an optimal condition for this enzyme assay)
1536-well assay protocol for the human alpha-glucosidase:
(1) Add 2 ul/well of enzyme (4 nM final)
(2) Add 23 nL compounds in DMSO solution. The final titration was 0.7 nM to 77 uM.
(3) Add 1 ul of substrate (400 uM final)
(4) Incubate at room temperature for 20 min.
(5) Add 2 ul stop solution (1M NaOH and 1M Glycine mixture, pH 10)
(6) Detect the assay plate in a ViewLux plate reader (PerkinElmer) with Ex=365 nm and Em=440nm.
Keywords: Alpha-glucosidase, Prope Disease, pharmacological chaperone, chaperone therapy, high throughput screening, alpha-glucosidase inhibitor, MLSMR, MLSCN, NIH Roadmap, qHTS and NCGC
`Cc1cccc(/C=C\c2ccccc2)n1`: the “activity change, negative = inhibition” value was -3.78%. As for `COc1cc2nc(N3CCN(C(=O)[C@H]4CCCO4)CC3)nc(N)c2cc1OC`, the “activity change, negative = inhibition” value is 23.5%. For `NCCNS(=O)(=O)c1cccc2cnccc12`, the “activity change, negative = inhibition” value was -0.366%.

As for `CSc1ccc2c(c1)[C@H](N1CCN(C)CC1)Cc1ccccc1S2`, the “activity change, negative = inhibition” value is -4.14%. Take `N[C@H](CCC(=O)N[C@H](CSN=O)C(=O)NCC(=O)O)C(=O)O`: the “activity change, negative = inhibition” value was -0.302%.

With `Cc1cccc(C)c1NC(=O)C[N+](C)(C)C`, the “activity change, negative = inhibition” value is 0.376%. With `COCCOC(=O)C1=C(C)NC(C)=C(C(=O)OC(C)C)[C@@H]1c1cccc([N+](=O)[O-])c1` the figure was -9.4%. With `S=C(Nc1ccccc1)Nc1nccs1` the figure was -0.0379%.

Regarding `C1CCC(N=C(NC23CC4CC(CC(C4)C2)C3)N2CCOCC2)CC1`, the “activity change, negative = inhibition” value is -6.5%. As for `CC(C)NC[C@@H](O)COc1ccc(CCOCC2CC2)cc1`, the “activity change, negative = inhibition” value is -0.166%. The result for `Cn1cnc2c(NC3CCCC3)ncnc21` reads -2.35%; that for `Fc1ccc(C(c2ccc(F)cc2)N2CCN(C/C=C\c3ccccc3)CC2)cc1`, -8.49%; that for `COC(=O)C1=C(C)NC(C)=C([N+](=O)[O-])[C@H]1c1ccccc1C(F)(F)F`, -4.3%.

As for `COc1[nH]c2ccc(F)cc2c1C(=O)OCC1CCN(CCNS(C)(=O)=O)CC1`, the “activity change, negative = inhibition” value was -0.639%. For `S=C(S)O[C@@H]1C[C@@H]2C[C@H]1[C@@H]1CCC[C@H]21`, the “activity change, negative = inhibition” value is -0.0696%. With `C[C@@H](CCc1ccc(O)cc1)NCCc1ccc(O)c(O)c1` the figure was 0.38%; with `CC(N)=NCCC[C@H](N)C(=O)O`, 1.36%.

`C=C[C@H](N)CCC(=O)O`: the “activity change, negative = inhibition” value was -1.73%. Turning to `COc1cc2c(cc1C(F)(F)F)N(C(=O)Nc1cc(F)cc(-c3cccnc3)c1)CC2`, the “activity change, negative = inhibition” value is -4.47%.

In the case of `COc1ccc(CCN(C)CCC[C@@](C#N)(c2ccc(OC)c(OC)c2)C(C)C)cc1OC`, the “activity change, negative = inhibition” value is -5.77%. With `CN1CCN(CCC=C2c3ccccc3Sc3ccc(S(=O)(=O)N(C)C)cc32)CC1` the figure was -0.576%. For `CN(C)CCCCSC(=N)N`, the “activity change, negative = inhibition” value was -3.18%.

Consider `O=C(NCCNC[C@@H](O)COc1ccc(O)cc1)N1CCOCC1`, for which the “activity change, negative = inhibition” value was -1.55%. Take `CC(N)=NCCCC[C@H](N)C(=O)O`: the “activity change, negative = inhibition” value was -2.24%. Take `CC[C@H](C)N(C)C(=O)c1cc2ccccc2c(-c2ccccc2Cl)n1`: the “activity change, negative = inhibition” value is -1.3%. The result for `CN(C)c1ccc(/C=C2/C(=O)Nc3ccccc32)cc1` reads -13.4%; that for `CC(N)=NCc1cccc(CN)c1`, 1.43%; that for `COc1ccccc1NC(=O)Nc1nc(-c2cccnc2)nc2ccccc12`, -0.897%. As to `C[C@]12CC3CC(N)(C1)C[C@@](C)(C3)C2`, the “activity change, negative = inhibition” value was 0.606%. With `NCCCCCCNS(=O)(=O)c1cccc2c(Cl)cccc12` the figure was -1.83%; with `O=Nc1c(-c2c(O)[nH]c3ccccc23)[nH]c2ccccc12`, 0.881%; with `N#C/C(=C\c1ccc(O)c(O)c1)C(=O)Nc1ccccc1`, -4.37%. The result for `CNCC[C@H](Oc1ccccc1OC)c1ccccc1` reads -3.39%; that for `O=C(NC[C@H]1CCCCN1)c1cc(OCC(F)(F)F)ccc1OCC(F)(F)F`, -0.317%; that for `CN1CCN2c3ccccc3Cc3ccccc3[C@@H]2C1`, -4.42%.

As for `CCOC(=O)C1=C(C)NC(C)=C(C(=O)OC)[C@H]1c1cccc([N+](=O)[O-])c1`, the “activity change, negative = inhibition” value is -7.22%. With `C[C@@H]1CCN=C(N)S1` the figure was 1.47%; with `O=C1CC[C@H](N2C(=O)c3ccccc3C2=O)C(=O)N1`, -3.27%. As to `CCCn1c(=O)c2[nH]c(-c3ccc(OCC(=O)Nc4ccc(C#N)cc4)cc3)nc2n(CCC)c1=O`, the “activity change, negative = inhibition” value was -3.1%. The result for `N[C@H](Cc1ccc(Cl)cc1)C(=O)O` reads -1.33%.
